SRC1 TRFRET art: TR-FRET detection interference compounds, primary screen, artefact control for PPARgamma SRC-1 recruitment agonists, biochemical, TR-FRET emission ratio | TR-FRET detection artefact counter-screen; stronger effect = higher value | TR-FRET ratio at 8 µM | AID 1051, 2008 | actives 0.34% (n = 99,000); in the data active = TR-FRET ratio above about 2300
SRC2 TRFRET art: TR-FRET signal artefacts, primary screen, artefact control for PPARgamma SRC-2 agonist project, biochemical; actives 0.4% (n = 200,000); AID 1049, 2008; TR-FRET ratio at 8 µM; TR-FRET artefact counter-screen; stronger effect = higher value
PPARg SRC-1 ag: PPARgamma agonists recruiting SRC-1 coactivator, primary screen, biochemical; actives 0.41% (n = 200,000); Peroxisome proliferator-activated receptor gamma (Homo sapiens), P37231; activation, % at 8 µM; PPARgamma-SRC-1 coactivator recruitment biochemical assay; AID 631, 2007; in the data active = activation above about 19%;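 also: 0% = DMSO and 100% = reference agonist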
SRC3 TRFRET art: TR-FRET detection interference compounds, artefact control for PPARgamma SRC-3 recruitment agonists, biochemical, TR-FRET ratio; TR-FRET artefact counter-screen, PPARgamma/SRC-3 format; stronger effect = higher value; TR-FRET ratio at 8 µM; actives 0.39% (n = 99,000)
PPARg SRC-3 ag: PPARgamma agonists recruiting SRC-3 coactivator, primary screen, biochemical | Peroxisome proliferator-activated receptor gamma (Homo sapiens), P37231 | biochemical PPARgamma/SRC-3 coactivator recruitment assay | activation, % at 8 µM | actives 0.26% (n = 200,000); in the data active = activation above about 23%;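 also: 0% = DMSO and 100% = reference agonist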
PPARg SRC2 recr: agonists of PPARg-SRC-2 recruitment, primary screen, biochemical, HTS; Peroxisome proliferator-activated receptor gamma (Homo sapiens), P37231; PPARgamma LBD-SRC-2 recruitment; activation, % at 8 µM; actives 0.34% (n = 200,000); AID 1032, 2008; in the data active = activation above about 22%;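 also: 0% = vehicle and 100% = reference agonist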
PPARg SRC2 ag: agonists of PPARgamma SRC-2 coactivator recruitment, confirmation, biochemical, HTS; activation, % at 8 µM; biochemical SRC-2 recruitment by PPARgamma; shares compounds with PPARg SRC-3 ag; actives 52% (n = 790); in the data active = activation above about 22%;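 also: 0% = vehicle alone and 100% = reference agonist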
PPARg SRC1 ag: PPARgamma agonists recruiting SRC-1 coactivator, confirmation, biochemical; shares compounds with PPARg SRC-3 ag; PPARgamma–SRC-1 coactivator recruitment biochemical assay; activation, % at 8 µM; actives 43% (n = 790); AID 1300, 2008; in the data active = activation above about 20%;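 also: 0% = vehicle wells and 100% = reference agonist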
PPARg SRC3 ag: PPARgamma-driven SRC-3 coactivator recruitment agonists, confirmation, biochemical. shares compounds with PPARg SRC-3 ag. biochemical PPARgamma-SRC-3 coactivator recruitment, agonist mode. activation, % at 8 µM. actives 29% (n = 790); in the data active = activation above about 24%;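 also: 0% = vehicle wells and 100% = reference agonist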
Active calls of the source: *; x = not tested or not shown. A selection: hits, their analogues and other compounds. The true share with any hit is near 0.9%. Rule as the data show it, unless noted: active = TR-FRET ratio above about 2000; inactive = the rest.

SMILES	SRC1 TRFRET art	SRC2 TRFRET art	PPARg SRC-1 ag	SRC3 TRFRET art	PPARg SRC-3 ag	PPARg SRC2 recr	PPARg SRC2 ag	PPARg SRC1 ag	PPARg SRC3 ag
CC1(C)CCC(=O)N(c2ccccc2)C1=O	1981	1622	3	1726	-1	1	x	x	x
COC(=O)CCCNC(=O)OCc1ccc([N+](=O)[O-])cc1	x	1640	13	x	-4	3	x	x	x
CCOC(=O)c1cc(-c2ccccc2)sc1NC(=O)C(C)Sc1nnnn1C (stereo unspecified)	x	1573	0	x	-7	1	x	x	x
O=C(CNC1CCCC1)Nc1ccc(N2CCCCCC2)cc1	1797	1860	20*	1650	6	8	1	0	1
O=C(Cc1cccs1)NCCSc1c(-c2ccc(Cl)cc2)[nH]c2ccccc12	3752*	5424*	28*	7221*	54*	20	26*	32*	41*
COc1cccc(C2C(C(=O)c3cc4ccccc4o3)=C(O)C(=O)N2c2cc(C)on2)c1OC (stereo unspecified)	x	2593*	50*	x	69*	45*	36*	28*	25*
Cc1nnc(C)n1/N=C/c1ccc(C(=O)O)cc1	x	1568	3	x	8	6	x	x	x
CC(=O)c1c(C)[nH]c(C(=O)CSc2nnc(-c3ccco3)o2)c1C	1872	1762	10	1786	4	10	x	x	x
O=C(CSc1ncnc2c1oc1ccccc12)NCc1ccco1	x	3393*	92*	x	107*	92*	65*	47*	44*
O=c1[nH]c(SCc2ccc(Cl)cc2)nc2ccsc12	2154	1567	6	1716	0	10	x	x	x
CC(C)N1C(=O)CCC1C(=O)N1CCN(c2ccccn2)CC1 (stereo unspecified)	1626	1438	2	1586	2	-7	x	x	x
CCOC(=O)c1cnc2c(C(F)(F)F)cccc2c1N1CCOCC1	x	1583	-9	x	-3	-1	x	x	x
CCn1c(=O)cc(SCC(=O)Nc2cc(OC)c(OC)c(OC)c2)c2ccccc21	x	2483*	39*	x	42*	55*	40*	25*	26*
CC12CCC(C(=O)N(c3ccc(Cl)cc3)C1=O)C2(C)C (stereo unspecified)	1882	1492	4	1714	0	10	x	x	x
Cc1ccc(S(=O)(=O)N(C)C)cc1NS(=O)(=O)c1ccc(Cl)s1	1833	1327	2	1494	-3	-5	x	x	x
CCn1c(=O)cc(SCC(=O)Nc2ccc(Cl)cc2)c2ccccc21	x	1617	39*	x	20	2	34*	23*	24
N#CCCN1CCN(C(=S)c2ccc(-c3ccc(Cl)cc3)o2)CC1	x	1605	24*	x	16	1	31*	28*	18
CCN(CC)CCNC(=O)CSc1c2c(nc3cc(Cl)ccc13)CCCC2	3055*	2230*	23*	2600*	25*	47*	33*	22*	22
ClCc1csc(-c2ccccc2Cl)n1	2229	2108*	19	2168*	17	25*	28*	22*	17
CN1/C(=C\C(=S)NC(=O)c2ccccc2Cl)C(C)(C)c2ccccc21	1647	1473	-4	1615	0	-2	x	x	x
CN(C)c1ccc(NC(=O)Oc2ccccc2)cc1	x	2246*	15	x	91*	58*	7	3	5
CCC(C)C(=O)Nc1nccs1 (stereo unspecified)	1988	1601	0	1490	5	-4	x	x	x
NS(=O)(=O)c1ccc(-c2ccc(/C=C3\C(=O)Nc4cc(Cl)ccc43)o2)cc1	1718	1867	27*	1999	16	16	31*	16	18
CCn1c(=O)cc(SCC(=O)N2CCOCC2)c2ccccc21	x	2862*	45*	x	82*	55*	35*	22*	22
Cc1cc(=O)c2cc(Cl)ccc2[nH]1	x	1770	6	x	6	-3	x	x	x
SMILES	SRC1 TRFRET art	SRC2 TRFRET art	PPARg SRC-1 ag	SRC3 TRFRET art	PPARg SRC-3 ag	PPARg SRC2 recr	PPARg SRC2 ag	PPARg SRC1 ag	PPARg SRC3 ag
O=C(Cc1ccccc1)Nc1nnc(-c2ccco2)s1	x	2292*	37*	x	37*	31*	31*	24*	18
Cc1nnc(N2C(=O)C(O)=C(C(=O)c3ccco3)C2c2ccc(C(C)(C)C)cc2)s1 (stereo unspecified)	x	2126*	31*	x	42*	28*	39*	31*	25*
Nc1ccc(O)c2c1C(=O)c1ccccc1C2=O	2546*	2073*	24*	2307*	21	32*	17	11	10
CCCCc1cc(=O)oc2cc(O)cc(O)c12	2687*	2054*	28*	2006	13	20	13	9	11
N#Cc1cc2c(nc1SCc1ccc(Cl)cc1)CCCC2	x	1440	0	x	-10	1	x	x	x
Cc1oc(-c2ccccc2F)nc1CN1CCC(C(=O)NC2CCCc3ccccc32)CC1 (stereo unspecified)	x	1405	-7	x	-3	-8	x	x	x
CCn1c(=O)cc(OCC(=O)N2CCCC2)c2ccccc21	x	1703	9	x	4	2	x	x	x
CCOC(=O)c1sc2nc3c(SCC(=O)O)cc(C(=O)c4ccccc4O)cn3c(=O)c2c1C	1804	1647	2	1620	2	4	x	x	x
N#C/C(=C\c1ccc(N2CCOCC2)o1)c1nc2ccccc2[nH]1	x	1740	25*	x	23	26*	4	13	11
O=C(Nc1ccc(F)cc1)c1csc(Cc2ccccc2)n1	1886	1652	3	1441	-2	-1	x	x	x
CCOC(=O)c1[nH]c2ccccc2c1NC(=O)c1ccco1	x	1448	7	x	-4	12	x	x	x
CCOC(=O)n1c(=O)n(Cc2ccc(Cl)cc2Cl)c2ccccc21	x	1530	5	x	-3	3	x	x	x
CCCCSc1cnn(-c2ccccc2)c(=O)c1SCCCC	x	1992*	24*	x	45*	28*	40*	24*	26*
Cc1onc(-c2ccccc2Cl)c1C(=O)Nc1nnc(-c2ccc(Br)cc2)s1	x	2175*	29*	x	25	28*	32*	18	20
Cc1nnc(NC(=O)c2sc3ccccc3c2Cl)s1	x	1652	16	x	16	2	x	x	x
O=C(NCc1n[nH]c(=S)n1-c1ccc(Br)cc1)c1ccc(S(=O)(=O)N2CCCC2)cc1	1793	1416	5	1545	0	3	x	x	x

Screening results: PubChem, The Scripps Research Institute Molecular Screening Center
